Source: the supplement of paper PMC7366291
Counter-ions that a name gives are not always drawn.

tested on: Danio rerio Tg(wt1b:EGFP) embryo, pronephros; assay: fraction of imaged embryos annotated as normal kidney; higher = less nephrotoxic; extreme values may be limits of the assay; conditions: 25 µM; exposure: 24-48 hpf
Procedure, shortened: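 From 24 to 48 hpf at 28.5°C, dechorionated Tg(wt1b:EGFP) zebrafish embryos in 12-well plates were kept in 5 mM HEPES-buffered E3 with 0.003% PTU, 0.5% DMSO and 25 μM compound. Pronephroi were imaged by widefield fluorescence at 470 nm and judged by eye from maximum projections. Reported is the proportion of embryos per treatment in the normal-kidney category.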

SMILES	fraction of imaged embryos annotated as normal kidney
O=P1(NCCCl)OCCCN1CCCl (stereo not given) [Ifosfamide]	0.833
CC[C@@H](CO)NC(=O)[C@@H]1C=C2c3cccc4[nH]cc(c34)C[C@H]2N(C)C1 [Methylergometrine maleate]	0.909
CNC(C)(C)Cc1ccccc1 [Mephentermine hemisulfate]	1
CCC1(C)CC(=O)NC(=O)C1 [Bemegride]	0.75
CN(C)C(=O)Oc1cc(OC(=O)N(C)C)cc(C(O)CNC(C)(C)C)c1 (stereo not given) [Bambuterol hydrochloride]	1
C[C@]12CC[C@@H](O)C[C@H]1CC[C@@H]1[C@@H]2CC[C@]2(C)C(=O)CC[C@@H]12 [3-alpha-Hydroxy-5-beta-androstan-17-one]	0.75
CCC(COC(=O)c1cc(OC)c(OC)c(OC)c1)(c1ccccc1)N(C)C (stereo not given) [Trimebutine]	0.917
COc1ccc2c(c1)[C@]13CCCC[C@@H]1[C@H](C2)N(C)CC3 [Dextromethorphan hydrobromide monohydrate]	0.833
CC(=O)O[C@H]1C[C@@H]2CC[C@@H]3[C@H](CC[C@@]4(C)[C@H]3C[C@H]([N+]3(C)CCCCC3)[C@@H]4OC(C)=O)[C@@]2(C)C[C@@H]1[N+]1(C)CCCCC1 [Pancuronium bromide]	1
C#C[C@]1(O)CC[C@H]2[C@@H]3CCC4=CC(=O)CCC4=C3C=C[C@@]21CC [Gestrinone]	0.417
COc1ccc(CN2CCNCC2)c(OC)c1OC [Trimetazidine dihydrochloride]	0.917
CN1[C@@H]2CC[C@H]1C[C@@H](OC(=O)[C@H](CO)c1ccccc1)C2 [Hyoscyamine (L)]	0.75
C[C@@H]1C[C@@H]([C@H](O)CC2CC(=O)NC(=O)C2)C(=O)[C@@H](C)C1 [Cycloheximide]	0.2
NCCCNCCSP(=O)(O)O [Amifostine]	0.833
CC(C)N(CCC(C(N)=O)(c1ccccc1)c1ccccn1)C(C)C (stereo not given) [Disopyramide]	0.667
C[N+]1(C)[C@@H]2CC[C@H]1C[C@@H](OC(=O)C(CO)c1ccccc1)C2 (stereo not given in full) [Methylatropine nitrate]	0.917
Oc1ccc2c3c1O[C@H]1[C@@H](O)CC[C@@]4(O)[C@@H](C2)N(CC2CCC2)CC[C@]314 [Nalbuphine hydrochloride]	0.75
C=CC[C@]1(O)CC[C@H]2[C@@H]3CCC4=CC(=O)CCC4=C3C=C[C@@]21C [Altrenogest]	0.333

SMILES	fraction of imaged embryos annotated as normal kidney
C[C@]12CC[C@@H]3c4ccc(OC(=O)N(CCCl)CCCl)cc4CC[C@H]3[C@@H]1CC[C@@H]2O [Estramustine]	0.333
NCC(O)c1ccc(O)cc1 (racemic) [(+,-)-Octopamine hydrochloride]	0.909
C#CCN(C)[C@H](C)Cc1ccccc1 [Selegiline hydrochloride]	0.75
CN1C(=O)CCS(=O)(=O)C1c1ccc(Cl)cc1 (stereo not given) [Chlormezanone]	0.545
O=P1(N(CCCl)CCCl)NCCCO1 (stereo not given) [Cyclophosphamide]	0.75
CC(=O)NC1CCSC1=O (racemic) [N-Acetyl-DL-homocysteine Thiolactone]	0.917
CCC1(c2cccc(O)c2)CCCCN(C)C1 (stereo not given) [Meptazinol hydrochloride]	0.917
NC(=O)C[S+]([O-])C(c1ccccc1)c1ccccc1 (stereo not given) [Modafinil]	0.5
CC(C)CC(N(C)C)C1(c2ccc(Cl)cc2)CCC1 (stereo not given) [Sibutramine hydrochloride]	0.417
O=[N+]([O-])O[C@@H]1CO[C@H]2[C@@H]1OC[C@@H]2O [Isosorbide mononitrate]	0.833
CN1C[C@H](CNC(=O)OCc2ccccc2)C[C@@H]2c3cccc4c3c(cn4C)C[C@H]21 [Metergoline]	1
CC(=O)OC1CN2CCC1CC2 (stereo not given) [Aceclidine Hydrochloride]	0.917
Fc1ccc(C(OCCN2CCN(CCCc3ccccc3)CC2)c2ccc(F)cc2)cc1	0
C=CCN1CC[C@]23c4c5ccc(O)c4O[C@H]2C(=O)CC[C@@]3(O)[C@H]1C5 [Naloxone hydrochloride]	0.833
C1CCc2nnnn2CC1 [Pentylenetetrazole]	0.8
C[C@]12CC[C@H](O)C[C@H]1CC[C@@H]1[C@@H]2CC[C@]2(C)[C@@H](C3=CC(=O)OC3)CC[C@]12O [Digitoxigenin]	0.667
CC(C)[N+](C)(CCC(C(N)=O)(c1ccccc1)c1ccccc1)C(C)C [Isopropamide iodide]	0.818
